Screening data from PubChem.
tim10-1 inh: growth inhibitors of tim10-1 mutant yeast, primary screen, luminescence, uHTS; inhibition, % at 20 µM; hit rate 2.2% among 330,000; AID 463190, 2010; S. cerevisiae tim10-1 ts strain growth, BacTiter-Glo, 24 h;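 active = inhibition of at least 40%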;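 note: mutant grown at 25 °C; 0% = DMSO wells with yeast and 100% = wells holding no yeast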
tim23-1 inh: growth inhibitors of tim23-1 mutant yeast, primary screen, luminescence, uHTS. S. cerevisiae tim23-1 growth, BacTiter-Glo luminescence, 24 h. inhibition, % at 20 µM. hit rate 1.3% among 330,000. AID 463212, 2010;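 active = growth inhibition of the mutant yeast at or above 50%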;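 note: temperature-sensitive mutant grown at 25 °C; plate controls were DMSO-treated mutant yeast for no effect and medium wells lacking yeast for full effect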
NLRP3 yeast inh: NALP3 inflammasome inhibitors in reconstituted yeast, primary screen, luminescence, uHTS; Yeast reconstituted NLRP3/ASC/caspase-1, beta-gal luminescence, 24 h; inhibition, % at 10 µM; hit rate 0.39% among 330,000;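 active = inhibition of 50% or more; inactive = inhibition below 50%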;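 note: plate controls were induced DMSO wells for no effect and uninduced yeast grown without galactose for full effect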
NALP1 yeast inh: NALP1 inflammasome inhibitors in reconstituted yeast, colorimetric, S. cerevisiae, triplicate retest; S. cerevisiae NALP1/ASC/caspase-1 growth, X-gal OD620, 72 h; inhibition, % at 10 µM; hit rate 0.61% among 280,000; in the data active = inhibition mostly above about 24%, no sharp cut-off; inactive = mostly below about 32%
V-ATPase pH: regulators of yeast V-ATPase proton pumping, primary screen, pHLuorin cytosolic pH fluorescence; S. cerevisiae; response, % at 10 µM; hit rate 0.37% among 350,000; in the data active = response mostly above about 7.3%, no sharp cut-off; inactive = mostly below about 5.4%; note: actives read high
TIM10 inh: growth inhibitors of isogenic TIM10 control yeast, primary screen, counter-screen for tim10-1 yeast inhibitor project, luminescence, uHTS; S. cerevisiae TIM10 strain growth, BacTiter-Glo luminescence, 24 h; inhibition, % at 10 µM; hit rate 1.4% among 330,000; AID 463195, 2010;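 active = inhibition of 40% or more at the single tested concentration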;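 note: wild-type TIM10 isogenic control strain grown at permissive 25 °C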
VATPase regulator: yeast V-ATPase proton pumping modulators, confirmation, S. cerevisiae, pH-sensitive GFP, second cherry-pick; AID 602197, 2012; hit rate 2% among 980; response, % at 10 µM; shares compounds with V-ATPase pH; S. cerevisiae pHLuorin cytosolic pH, V-ATPase proton transport; in the data active = response above about 24%;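 note: plate controls were vehicle wells for no effect and positive control wells for full effect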
An asterisk follows results filed as active; / = not tested or not shown. The list is not random: actives were taken first. Their share in the collection is about 4.2%.

SMILES	tim10-1 inh	tim23-1 inh	NLRP3 yeast inh	NALP1 yeast inh	V-ATPase pH	TIM10 inh	VATPase regulator
COc1ccc(C(=O)O/N=C(\N)Cc2cccs2)cc1OC	26.0	33.2	-13.0	5.8	0.8	37.1	/
CCc1nnc(NC(=O)CN2C(=O)c3ccccc3C2=O)s1	-12.0	-9.9	1.5	21.2	-2.5	-11.0	/
Cc1ccc(-c2nnc(-n3ncc(C#N)c3N)c3ccccc23)cc1C	20.5	-12.3	9.1	-5.1	9.9*	2.5	-4.7
CCN1C(=O)C(CC(=O)Nc2ccc(OC)cc2)N(CCCN2CCN(c3ccc(F)cc3)CC2)C1=S (stereo not drawn)	7.0	14.3	-6.2	-9.7	13.3*	2.6	2.8
CCCCCOC(=O)C1=C(C)NC(=O)NC1c1ccccc1 (stereo not drawn)	0.5	12.5	17.3	3.8	11.7*	-2.6	6.1
CCCC(=O)Nc1cc(C)c2c(=O)oc3ccccc3c2n1	20.5	26.5	38.9	22.3	0.5	-3.6	/
O=C(O)CCN1C(=O)C2C3CC(C2C1=O)C1C(c2ccccc2)c2sc(=O)n(-c4ccccc4)c2SC31 (stereo not drawn)	25.5	18.3	11.3	11.7	9.2*	3.0	3.0
COc1ccc(C(CNC(=O)CSc2ccc(Br)cc2C)N2CCOCC2)cc1 (stereo not drawn)	23.6	27.3	-5.4	/	-0.8	12.0	/
CCCC(C(=O)Nc1ccc(S(=O)(=O)Nc2nccs2)cc1)c1ccccc1 (stereo not drawn)	-0.8	-11.7	19.8	/	8.2	2.4	/
CC(=O)Nc1ccc(S(=O)(=O)NNC(=O)COc2ccc(Cl)cc2Cl)cc1	2.5	2.7	2.6	/	13.4*	-11.6	4.1
CCOC(=O)C1=NN(C(=O)c2ccc(OC)cc2)C(O)(c2ccc(Cl)cc2)C1 (stereo not drawn)	28.3	39.0	6.6	37.4	-1.6	19.5	/
CCCN(C(=O)COc1ccc(C(C)=O)cc1OC)C1CCS(=O)(=O)C1 (stereo not drawn)	21.8	3.4	28.6	/	10.2*	2.8	-5.3
COc1ccc(OC)c(CNn2c(-c3ccccc3F)nc3ccccc3c2=O)c1	35.2	36.1	1.8	-4.4	-2.5	32.9	/
CCOC(=O)C1C(=O)N(O)CC1c1cccc(Oc2ccccc2)c1 (stereo not drawn)	6.5	4.5	-1.7	14.3	12.5*	3.0	0.1
COc1cc(OC)cc(-c2c(-c3cccs3)c3cc(-c4ccc(CN5CCOCC5)cc4)ccc3n2C)c1	8.8	11.9	9.7	/	7.8*	15.9	-69.5
C/C(=N\O)C(C)(C)Nc1cccc(Br)c1	-15.2	-10.8	10.8	/	15.6*	-10.7	3.9
COc1ccc(N2CC(C(=O)N/N=C/c3cc([N+](=O)[O-])ccc3O)CC2=O)cc1 (stereo not drawn)	6.9	7.5	20.4	18.5	-3.5	0.0	/
Cc1ccc(-c2nc(N)n(S(=O)(=O)c3ccc(C)cc3)n2)cc1	-7.7	-5.1	28.1	-6.7	8.7*	8.3	-0.9
Cc1cccc(-n2nc([N+](=O)[O-])c(=NC3CCN(Cc4ccccc4)CC3)n2O)c1	1.8	15.4	7.7	3.2	12.7*	3.0	-1.7
CN(C(=O)c1cc2ccccc2o1)c1c(N)n(Cc2ccccc2)c(=O)[nH]c1=O	2.0	17.8	10.6	/	-1.1	10.3	/
C=C1CCC2[C@](C)(CO)[C@H](O)CC[C@@]2(C)[C@@H]1/C=C/C1=CCOC1=O (stereo partly drawn)	7.4	15.5	4.6	/	2.2	3.9	/
O=C(COC(=O)CSc1ccc2ccccc2c1)Nc1ccccc1OC(F)F	21.3	13.7	14.6	30.5	10.9*	-2.0	-0.9
O=C(CCNC(=O)c1ccccc1)NNC(=O)COc1ccccc1Cl	12.3	-8.3	3.7	/	8.2*	14.0	-0.1
c1cnc2ccc(C(c3nnnn3C3CCCCC3)N3CCCCC3)cc2c1 (stereo not drawn)	36.7	40.4	-1.8	1.6	0.1	3.8	/
O=C(CN1CCN(c2ccccc2)CC1)N1N=CCC1c1ccccc1 (stereo not drawn)	9.3	10.2	7.9	8.7	23.5*	-3.5	-2.5
O=c1cc(CCl)nc2sc3ccccc3n12	13.7	18.5	-21.3	-19.1	12.6*	10.5	0.9
